The source made the active and inactive calls.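 The calls were made as follows: active = EC50 at most 10 µM with percent response changing by at least 30% across doses, from a valid fit; inactive = the rest.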
Test: disruption of GST–glutathione bead interaction – biochemical, flow cytometry beads, round 1, counter-screen for Rab7 GTPase inhibitor project, SAR follow-up (AID 602137)
Conditions: GST-GFP on GSH beads; series mostly up to 100 µM

Compound	outcome
COc1cccc(C(=O)NC(=S)Nc2sc3c(c2C(=O)O)CC(C)(C)OC3)c1	inactive
CC1(C)Cc2c(sc(NC(=O)Cc3ccccc3)c2C(=O)O)CO1	inactive
CC1(C)Cc2c(sc(NC(=S)NC(=O)c3ccccc3)c2C(=O)O)CO1	inactive
CC(C)(C)OC(=O)c1c(NC(=S)NC(=O)c2ccccc2)sc2c1CCOC2	inactive
Cc1ccc(NC(=O)Nc2sc3c(c2C(=O)O)CCN(C)C3)cc1	inactive
COC(=O)c1c(NC(=S)NC(=O)c2ccccc2)sc2c1CC(C)(C)OC2	inactive
CC1(C)Cc2c(sc(NC(=S)NC(=O)c3cccc(F)c3)c2C(=O)O)CO1	inactive
COc1ccc(C(=O)NC(=S)Nc2sc3c(c2C(=O)O)CC(C)(C)OC3)cc1	inactive
CCOC(=O)c1c(NC(=S)NC(=O)c2ccccc2)sc2ccccc12	inactive
O=C(NC(=S)Nc1sc2c(c1C(=O)O)CCOC2)c1ccccc1	inactive
CC1(C)Cc2c(sc(NC(=S)NC(=O)c3ccccc3F)c2C(=O)O)CO1	inactive
CCOC(=O)c1c(N)sc2ccccc12	inactive
NS(=O)(=O)c1ccc(N2N=C(c3ccccc3)CC2c2ccccc2)cc1 (stereo not given)	inactive
CN1CCc2c(sc3nc(Nc4ccc(F)cc4)oc(=O)c23)C1	inactive
O=C(C#Cc1ccccc1)c1cccc([N+](=O)[O-])c1	inactive
CC1(C)Cc2c(sc(NC(=S)NC(=O)c3cccc(Br)c3)c2C(=O)O)CO1	inactive
COc1ccc(C2CC(c3ccccc3)=NN2c2ccc(S(N)(=O)=O)cc2)cc1 (stereo not given)	inactive
CC1(C)Cc2c(sc(NC(=S)NC(=O)c3ccc(Br)cc3)c2C(=O)O)CO1	inactive
CN1CCc2c(sc(NC(=O)Nc3ccc(F)cc3)c2C(=O)O)C1	inactive
CC1Cc2c(sc(NC(=S)NC(=O)c3ccccc3)c2C(=O)O)CO1 (stereo not given)	inactive
CCOC(=O)c1c(NC(=O)Nc2ccc(C)cc2)sc2c1CCN(C)C2	inactive
CC1(C)Cc2c(sc(NC(=S)Nc3ccccc3)c2C(=O)O)CO1	inactive
CCOC(=O)c1c(NC(=O)NC(C)(C)C)sc2c1CCN(C)C2	inactive
CCOC(=O)c1c(NC(=S)Nc2ccccc2)sc2c1CC(C)(C)OC2	inactive
Cc1ccc(Nc2nc3sc4c(c3c(=O)o2)CCN(C)C4)cc1	inactive
CC1(C)Cc2c(sc(NC(=S)NC(=O)c3ccccc3Br)c2C(=O)O)CO1	inactive
COC(=O)c1c(N)sc2c1CC(C)(C)OC2	inactive
CC1(C)Cc2c(sc(NC(=O)NC(=O)c3ccccc3)c2C(=O)O)CO1	inactive
CC1(C)CCc2sc(NC(=S)NC(=O)c3ccccc3)c(C(=O)O)c2C1	inactive
CCOC(=O)c1c(NC(=O)Nc2ccc(F)cc2)sc2c1CCN(C)C2	inactive
